# Reference: ChEMBL document CHEMBL2218924, “A broad activity screen in support of a chemogenomic map for kinase signalling research and drug discovery” (Biochem J, 2013)
# Tests used:
# [1] = biological target: Homeodomain-interacting protein kinase 3 (Homo sapiens) (UniProt Q9H422); conditions: at 10 µM
# [2] = biological target: Tyrosine-protein kinase HCK (Homo sapiens) (UniProt P08631); conditions: at 1 µM
# [3] = biological target: Tyrosine-protein kinase HCK (Homo sapiens) (UniProt P08631); conditions: at 10 µM
# [4] = biological target: Tyrosine-protein kinase HCK (Homo sapiens) (UniProt P08631); conditions: at 1 µM; remark: listed apart in the source
# [5] = biological target: Tyrosine-protein kinase HCK (Homo sapiens) (UniProt P08631); conditions: at 10 µM; remark: listed apart in the source
# [6] = biological target: Insulin-like growth factor 1 receptor (Homo sapiens) (UniProt P08069); conditions: at 1 µM
# [7] = biological target: Protein kinase C theta type (Homo sapiens) (UniProt Q04759); conditions: at 1 µM
# [8] = biological target: Protein kinase C theta type (Homo sapiens) (UniProt Q04759); conditions: at 10 µM
# [9] = biological target: T1, Protein kinase C iota type (Homo sapiens) (UniProt P41743); conditions: at 1 µM
# T1 sequence (whole entry): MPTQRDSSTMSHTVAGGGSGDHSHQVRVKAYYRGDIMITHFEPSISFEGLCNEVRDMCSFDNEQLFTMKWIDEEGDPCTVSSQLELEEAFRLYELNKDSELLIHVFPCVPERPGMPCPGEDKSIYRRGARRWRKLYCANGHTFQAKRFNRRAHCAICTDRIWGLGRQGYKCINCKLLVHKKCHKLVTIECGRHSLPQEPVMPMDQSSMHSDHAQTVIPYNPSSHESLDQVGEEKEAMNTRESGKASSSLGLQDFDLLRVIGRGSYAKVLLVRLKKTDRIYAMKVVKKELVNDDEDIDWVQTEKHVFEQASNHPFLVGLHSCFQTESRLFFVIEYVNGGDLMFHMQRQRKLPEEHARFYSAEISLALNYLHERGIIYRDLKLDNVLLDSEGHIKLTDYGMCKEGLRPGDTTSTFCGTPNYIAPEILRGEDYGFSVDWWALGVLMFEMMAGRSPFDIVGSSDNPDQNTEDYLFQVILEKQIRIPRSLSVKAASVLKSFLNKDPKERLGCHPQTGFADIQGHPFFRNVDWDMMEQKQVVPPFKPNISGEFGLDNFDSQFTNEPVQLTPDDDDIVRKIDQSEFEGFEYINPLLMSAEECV
# [10] = biological target: T1, Protein kinase C iota type (Homo sapiens); conditions: at 10 µM
# [11] = biological target: T2, Serine/threonine-protein kinase D1 (Homo sapiens) (UniProt Q15139); conditions: at 1 µM
# T2 sequence (whole entry): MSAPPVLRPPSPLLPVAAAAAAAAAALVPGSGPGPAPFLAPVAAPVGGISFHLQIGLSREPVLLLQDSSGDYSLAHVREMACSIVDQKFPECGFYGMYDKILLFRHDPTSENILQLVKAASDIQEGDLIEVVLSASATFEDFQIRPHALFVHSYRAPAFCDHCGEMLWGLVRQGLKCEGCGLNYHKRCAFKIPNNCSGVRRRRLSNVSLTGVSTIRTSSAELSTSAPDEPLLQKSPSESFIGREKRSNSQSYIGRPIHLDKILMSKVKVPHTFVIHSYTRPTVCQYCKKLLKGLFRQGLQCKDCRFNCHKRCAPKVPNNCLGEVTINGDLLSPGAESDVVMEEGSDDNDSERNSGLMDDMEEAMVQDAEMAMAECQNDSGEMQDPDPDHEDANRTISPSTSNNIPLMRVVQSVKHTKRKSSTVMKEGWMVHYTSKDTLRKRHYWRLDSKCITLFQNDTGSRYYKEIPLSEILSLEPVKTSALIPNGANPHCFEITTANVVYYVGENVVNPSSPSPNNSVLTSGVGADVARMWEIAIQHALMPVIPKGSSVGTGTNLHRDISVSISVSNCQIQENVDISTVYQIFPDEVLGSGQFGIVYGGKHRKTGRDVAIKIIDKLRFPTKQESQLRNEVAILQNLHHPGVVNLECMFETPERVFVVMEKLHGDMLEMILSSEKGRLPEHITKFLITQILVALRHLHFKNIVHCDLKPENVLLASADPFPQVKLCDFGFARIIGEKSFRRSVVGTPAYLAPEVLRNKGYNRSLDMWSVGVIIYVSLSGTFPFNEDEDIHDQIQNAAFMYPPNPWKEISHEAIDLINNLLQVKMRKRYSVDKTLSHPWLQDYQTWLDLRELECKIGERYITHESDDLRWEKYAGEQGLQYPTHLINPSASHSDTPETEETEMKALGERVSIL
# [12] = biological target: T2, Serine/threonine-protein kinase D1 (Homo sapiens); conditions: at 10 µM
# [13] = biological target: T3, Serine/threonine-protein kinase haspin (Homo sapiens) (UniProt Q8TF76); conditions: at 1 µM
# T3 sequence (whole entry): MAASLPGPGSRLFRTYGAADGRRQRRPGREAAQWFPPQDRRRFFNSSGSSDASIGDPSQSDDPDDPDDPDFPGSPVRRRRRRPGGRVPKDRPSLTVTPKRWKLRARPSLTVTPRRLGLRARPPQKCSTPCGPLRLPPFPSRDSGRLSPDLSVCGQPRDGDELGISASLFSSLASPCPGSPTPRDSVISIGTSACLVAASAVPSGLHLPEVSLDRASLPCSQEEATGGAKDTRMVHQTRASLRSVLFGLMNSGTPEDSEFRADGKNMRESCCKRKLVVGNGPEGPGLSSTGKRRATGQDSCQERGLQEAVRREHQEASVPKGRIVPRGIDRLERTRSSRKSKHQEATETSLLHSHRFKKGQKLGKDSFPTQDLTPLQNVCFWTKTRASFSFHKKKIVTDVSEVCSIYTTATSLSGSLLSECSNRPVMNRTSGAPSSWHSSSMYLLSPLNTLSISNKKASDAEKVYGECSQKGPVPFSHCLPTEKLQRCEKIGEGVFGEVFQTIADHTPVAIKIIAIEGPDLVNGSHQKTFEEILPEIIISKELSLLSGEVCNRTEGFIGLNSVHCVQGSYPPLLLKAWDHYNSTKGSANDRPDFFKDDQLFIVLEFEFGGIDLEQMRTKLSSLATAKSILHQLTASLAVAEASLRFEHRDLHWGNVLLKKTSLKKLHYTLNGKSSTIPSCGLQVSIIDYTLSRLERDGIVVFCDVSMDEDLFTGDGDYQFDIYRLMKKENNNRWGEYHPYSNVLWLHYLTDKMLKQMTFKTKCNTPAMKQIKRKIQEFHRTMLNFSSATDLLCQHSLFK
# [14] = biological target: T3, Serine/threonine-protein kinase haspin (Homo sapiens); conditions: at 10 µM
# [15] = biological target: Insulin-like growth factor 1 receptor (Homo sapiens) (UniProt P08069); conditions: at 10 µM
# [16] = biological target: T4, Protein kinase C zeta type (Homo sapiens) (UniProt Q05513); conditions: at 10 µM
# T4 sequence (whole entry): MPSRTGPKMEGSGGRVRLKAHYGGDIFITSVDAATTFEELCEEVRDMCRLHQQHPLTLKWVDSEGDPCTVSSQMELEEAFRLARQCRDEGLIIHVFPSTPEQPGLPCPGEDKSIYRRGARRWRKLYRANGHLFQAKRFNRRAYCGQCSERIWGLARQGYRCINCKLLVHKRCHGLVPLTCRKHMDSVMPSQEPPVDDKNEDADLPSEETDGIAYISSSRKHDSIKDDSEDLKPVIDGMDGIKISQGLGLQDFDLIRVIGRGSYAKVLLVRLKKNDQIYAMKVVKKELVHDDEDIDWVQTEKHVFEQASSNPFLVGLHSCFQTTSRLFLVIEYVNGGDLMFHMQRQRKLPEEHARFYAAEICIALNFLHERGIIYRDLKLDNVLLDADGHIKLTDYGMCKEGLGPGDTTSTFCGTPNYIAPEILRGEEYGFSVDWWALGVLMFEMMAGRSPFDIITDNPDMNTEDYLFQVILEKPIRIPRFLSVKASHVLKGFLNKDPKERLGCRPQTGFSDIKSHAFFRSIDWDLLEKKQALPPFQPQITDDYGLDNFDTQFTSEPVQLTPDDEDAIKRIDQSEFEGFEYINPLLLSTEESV
# [17] = biological target: Protein kinase C eta type (Homo sapiens) (UniProt P24723); conditions: at 1 µM
# [18] = biological target: Protein kinase C eta type (Homo sapiens) (UniProt P24723); conditions: at 10 µM
# [19] = biological target: T5, Serine/threonine-protein kinase D2 (Homo sapiens) (UniProt Q9BZL6); conditions: at 1 µM
# T5 sequence (whole entry): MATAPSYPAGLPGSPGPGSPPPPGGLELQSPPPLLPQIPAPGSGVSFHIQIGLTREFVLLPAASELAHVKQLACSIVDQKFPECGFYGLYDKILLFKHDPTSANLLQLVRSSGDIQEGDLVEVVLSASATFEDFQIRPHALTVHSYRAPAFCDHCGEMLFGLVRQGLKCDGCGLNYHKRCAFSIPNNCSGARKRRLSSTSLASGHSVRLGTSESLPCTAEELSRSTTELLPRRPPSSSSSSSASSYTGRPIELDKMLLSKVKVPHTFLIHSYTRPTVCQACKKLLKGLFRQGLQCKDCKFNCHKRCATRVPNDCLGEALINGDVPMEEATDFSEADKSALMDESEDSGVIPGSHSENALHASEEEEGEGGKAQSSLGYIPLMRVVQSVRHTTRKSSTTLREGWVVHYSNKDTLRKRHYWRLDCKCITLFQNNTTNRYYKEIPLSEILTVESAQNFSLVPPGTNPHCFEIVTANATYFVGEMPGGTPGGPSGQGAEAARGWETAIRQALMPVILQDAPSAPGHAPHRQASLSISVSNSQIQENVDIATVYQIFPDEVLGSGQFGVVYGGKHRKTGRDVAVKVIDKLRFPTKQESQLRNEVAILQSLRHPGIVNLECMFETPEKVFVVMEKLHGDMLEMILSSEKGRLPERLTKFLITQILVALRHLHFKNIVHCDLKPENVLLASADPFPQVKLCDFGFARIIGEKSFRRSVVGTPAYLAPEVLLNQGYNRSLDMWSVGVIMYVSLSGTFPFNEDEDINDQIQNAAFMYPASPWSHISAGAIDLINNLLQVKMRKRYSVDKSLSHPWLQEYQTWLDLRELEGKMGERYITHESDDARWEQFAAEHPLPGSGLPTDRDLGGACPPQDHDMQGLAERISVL
# [20] = biological target: T5, Serine/threonine-protein kinase D2 (Homo sapiens); conditions: at 10 µM
# Sequence of Protein kinase C theta type (Homo sapiens) (Q04759 whole entry, looked up): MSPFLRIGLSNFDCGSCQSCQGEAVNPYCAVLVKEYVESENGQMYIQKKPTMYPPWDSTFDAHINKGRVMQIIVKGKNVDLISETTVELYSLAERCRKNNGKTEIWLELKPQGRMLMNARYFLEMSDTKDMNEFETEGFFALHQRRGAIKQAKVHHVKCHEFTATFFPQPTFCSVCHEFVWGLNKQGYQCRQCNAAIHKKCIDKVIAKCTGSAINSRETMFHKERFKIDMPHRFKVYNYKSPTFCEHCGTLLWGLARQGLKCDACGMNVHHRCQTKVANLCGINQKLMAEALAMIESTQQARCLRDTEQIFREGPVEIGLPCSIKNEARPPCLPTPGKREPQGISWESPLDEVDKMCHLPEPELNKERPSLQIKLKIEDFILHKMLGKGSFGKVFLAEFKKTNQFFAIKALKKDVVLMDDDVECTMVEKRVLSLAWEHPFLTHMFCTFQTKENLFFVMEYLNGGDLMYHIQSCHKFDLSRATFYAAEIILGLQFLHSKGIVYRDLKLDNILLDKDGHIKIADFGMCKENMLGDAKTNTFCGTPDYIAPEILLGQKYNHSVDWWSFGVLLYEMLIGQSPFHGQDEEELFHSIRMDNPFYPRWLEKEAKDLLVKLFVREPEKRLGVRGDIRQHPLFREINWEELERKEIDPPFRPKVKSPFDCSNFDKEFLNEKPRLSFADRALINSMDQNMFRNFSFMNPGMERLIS
# Sequence of Tyrosine-protein kinase HCK (Homo sapiens) (P08631 2-526 limits assumed): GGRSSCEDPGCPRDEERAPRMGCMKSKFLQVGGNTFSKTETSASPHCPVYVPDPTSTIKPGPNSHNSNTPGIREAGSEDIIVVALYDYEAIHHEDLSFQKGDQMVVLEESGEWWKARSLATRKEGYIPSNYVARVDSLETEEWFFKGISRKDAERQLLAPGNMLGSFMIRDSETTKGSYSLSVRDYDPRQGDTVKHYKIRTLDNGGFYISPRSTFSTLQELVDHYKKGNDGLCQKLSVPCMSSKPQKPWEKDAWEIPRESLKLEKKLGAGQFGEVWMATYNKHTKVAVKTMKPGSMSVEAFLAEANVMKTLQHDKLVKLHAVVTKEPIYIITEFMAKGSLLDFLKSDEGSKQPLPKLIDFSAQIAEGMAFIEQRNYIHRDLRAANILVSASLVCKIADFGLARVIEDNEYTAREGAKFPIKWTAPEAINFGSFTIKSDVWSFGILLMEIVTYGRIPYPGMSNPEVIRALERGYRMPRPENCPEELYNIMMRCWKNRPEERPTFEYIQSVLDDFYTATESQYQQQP
# Sequence of Insulin-like growth factor 1 receptor (Homo sapiens) (P08069 31-736 limits assumed): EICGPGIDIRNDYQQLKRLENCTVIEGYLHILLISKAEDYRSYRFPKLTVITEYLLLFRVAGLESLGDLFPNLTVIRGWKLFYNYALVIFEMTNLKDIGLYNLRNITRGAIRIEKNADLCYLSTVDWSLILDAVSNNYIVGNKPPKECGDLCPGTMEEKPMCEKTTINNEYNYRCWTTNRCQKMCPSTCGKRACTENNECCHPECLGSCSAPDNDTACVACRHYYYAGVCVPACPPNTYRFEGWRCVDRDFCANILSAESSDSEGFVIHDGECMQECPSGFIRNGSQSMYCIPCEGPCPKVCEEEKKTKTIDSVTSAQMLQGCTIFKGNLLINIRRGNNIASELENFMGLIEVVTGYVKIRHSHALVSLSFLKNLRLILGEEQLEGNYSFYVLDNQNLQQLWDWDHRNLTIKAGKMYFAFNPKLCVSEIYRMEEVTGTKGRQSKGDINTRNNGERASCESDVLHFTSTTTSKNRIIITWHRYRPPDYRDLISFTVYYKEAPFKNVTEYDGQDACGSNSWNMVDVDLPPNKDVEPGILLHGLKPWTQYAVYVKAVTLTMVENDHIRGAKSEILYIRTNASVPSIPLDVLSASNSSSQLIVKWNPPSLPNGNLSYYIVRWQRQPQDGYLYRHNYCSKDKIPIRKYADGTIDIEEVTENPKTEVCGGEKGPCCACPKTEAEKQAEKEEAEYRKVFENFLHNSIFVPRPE
# Sequence of Insulin-like growth factor 1 receptor (Homo sapiens) (P08069 741-1367 limits assumed): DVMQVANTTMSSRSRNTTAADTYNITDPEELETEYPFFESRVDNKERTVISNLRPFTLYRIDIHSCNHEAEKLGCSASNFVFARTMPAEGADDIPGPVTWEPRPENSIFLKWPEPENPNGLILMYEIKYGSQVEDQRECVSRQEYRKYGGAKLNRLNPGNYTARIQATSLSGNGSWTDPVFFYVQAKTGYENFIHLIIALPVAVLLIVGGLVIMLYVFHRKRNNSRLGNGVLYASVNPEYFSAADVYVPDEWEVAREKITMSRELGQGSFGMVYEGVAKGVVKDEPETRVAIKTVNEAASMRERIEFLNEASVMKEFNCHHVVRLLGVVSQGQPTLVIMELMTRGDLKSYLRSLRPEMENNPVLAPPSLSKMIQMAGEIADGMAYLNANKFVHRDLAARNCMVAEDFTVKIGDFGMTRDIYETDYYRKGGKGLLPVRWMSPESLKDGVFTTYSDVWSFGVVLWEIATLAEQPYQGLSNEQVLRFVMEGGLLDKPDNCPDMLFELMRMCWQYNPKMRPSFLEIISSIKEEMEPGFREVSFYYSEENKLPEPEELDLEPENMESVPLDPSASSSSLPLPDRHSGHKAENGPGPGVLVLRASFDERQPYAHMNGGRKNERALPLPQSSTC
# Sequence of Protein kinase C eta type (Homo sapiens) (P24723 whole entry): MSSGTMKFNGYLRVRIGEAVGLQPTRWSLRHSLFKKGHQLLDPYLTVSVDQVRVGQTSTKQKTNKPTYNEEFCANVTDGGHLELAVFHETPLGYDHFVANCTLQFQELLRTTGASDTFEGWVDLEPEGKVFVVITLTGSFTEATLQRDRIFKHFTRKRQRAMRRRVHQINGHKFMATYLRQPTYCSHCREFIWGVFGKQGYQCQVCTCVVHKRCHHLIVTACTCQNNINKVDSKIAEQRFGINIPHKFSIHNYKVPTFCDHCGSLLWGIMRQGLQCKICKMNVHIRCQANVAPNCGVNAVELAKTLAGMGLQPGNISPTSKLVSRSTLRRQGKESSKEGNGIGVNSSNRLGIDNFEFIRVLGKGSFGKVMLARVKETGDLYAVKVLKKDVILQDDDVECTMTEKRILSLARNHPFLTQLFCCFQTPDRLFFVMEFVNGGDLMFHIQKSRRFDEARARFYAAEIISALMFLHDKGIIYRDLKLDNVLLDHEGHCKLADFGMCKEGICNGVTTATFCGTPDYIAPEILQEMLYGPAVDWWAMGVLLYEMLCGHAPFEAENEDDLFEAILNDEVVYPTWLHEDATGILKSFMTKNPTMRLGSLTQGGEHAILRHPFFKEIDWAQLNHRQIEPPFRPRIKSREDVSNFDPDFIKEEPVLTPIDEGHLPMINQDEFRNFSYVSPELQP
# Sequence of Homeodomain-interacting protein kinase 3 (Homo sapiens) (Q9H422 whole entry, looked up): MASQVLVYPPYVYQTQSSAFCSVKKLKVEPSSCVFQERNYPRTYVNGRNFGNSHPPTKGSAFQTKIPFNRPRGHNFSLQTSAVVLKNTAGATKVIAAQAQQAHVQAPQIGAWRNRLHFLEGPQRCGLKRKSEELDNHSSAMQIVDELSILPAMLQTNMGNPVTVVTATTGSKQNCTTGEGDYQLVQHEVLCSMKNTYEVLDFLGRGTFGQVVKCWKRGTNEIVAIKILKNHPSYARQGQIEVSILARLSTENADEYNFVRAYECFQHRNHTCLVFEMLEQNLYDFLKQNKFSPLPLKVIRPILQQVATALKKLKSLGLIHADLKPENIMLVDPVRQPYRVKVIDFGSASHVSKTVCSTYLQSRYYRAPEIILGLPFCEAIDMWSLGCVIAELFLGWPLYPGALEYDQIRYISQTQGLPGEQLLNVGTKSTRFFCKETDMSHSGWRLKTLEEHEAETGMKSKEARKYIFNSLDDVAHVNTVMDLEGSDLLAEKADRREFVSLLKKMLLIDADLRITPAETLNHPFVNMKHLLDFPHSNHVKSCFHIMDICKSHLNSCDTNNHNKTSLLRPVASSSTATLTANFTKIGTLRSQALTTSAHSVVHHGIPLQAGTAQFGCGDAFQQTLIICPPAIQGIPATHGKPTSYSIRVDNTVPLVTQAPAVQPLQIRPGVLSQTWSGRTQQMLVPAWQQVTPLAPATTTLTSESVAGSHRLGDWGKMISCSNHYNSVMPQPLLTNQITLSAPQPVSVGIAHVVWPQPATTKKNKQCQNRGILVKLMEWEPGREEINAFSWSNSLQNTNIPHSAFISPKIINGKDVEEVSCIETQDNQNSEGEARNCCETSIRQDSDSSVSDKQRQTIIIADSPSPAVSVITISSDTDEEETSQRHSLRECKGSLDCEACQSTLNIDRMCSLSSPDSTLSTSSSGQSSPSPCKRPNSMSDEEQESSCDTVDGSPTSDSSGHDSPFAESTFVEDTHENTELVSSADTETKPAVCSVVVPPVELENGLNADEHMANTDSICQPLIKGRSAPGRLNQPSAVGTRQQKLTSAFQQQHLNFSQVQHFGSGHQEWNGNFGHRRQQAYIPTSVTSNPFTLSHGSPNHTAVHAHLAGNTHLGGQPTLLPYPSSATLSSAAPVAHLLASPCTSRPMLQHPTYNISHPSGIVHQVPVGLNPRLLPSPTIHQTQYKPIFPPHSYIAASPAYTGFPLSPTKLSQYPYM
SMILES,residual activity [1] [%],residual activity [2] [%],residual activity [3] [%],residual activity [4] [%],residual activity [5] [%],residual activity [6] [%],residual activity [7] [%],residual activity [8] [%],residual activity [9],residual activity [10] [%],residual activity [11] [%],residual activity [12] [%],residual activity [13] [%],residual activity [14] [%],residual activity [15] [%],residual activity [16] [%],residual activity [17] [%],residual activity [18] [%],residual activity [19] [%],residual activity [20] [%]
COc1ccc(Cl)cc1NC(=O)Nc1cc(C)nc2ccccc12,98,93,53,100,98,147,89,92,88% (inactive),86,95,87,–,–,–,–,–,–,–,–
NC(=O)Nc1sc(-c2ccc(F)cc2)cc1C(N)=O,90,24,6,37,7,82,83,50,109% (inactive),107,58,29,63,51,32,100,74,60,100,64
Cn1c2ccccc2c2c3c(c4c5ccccc5n(CCC#N)c4c21)CNC3=O,–,31,9,69,58,145,–,–,–,–,5,12,11,8,104,108,72,60,–,–
O=C(O)/C=C/c1cc(Br)c(Br)c(Br)c1Br,54,59,48,107,106,–,100,90,96% (inactive),100,109,64,79,71,–,88,100,79,102,97
